From ChEMBL document CHEMBL3988442, “University of Dundee, Small-Polar-MMV Screening Library” (2021)
Among all 48,000 compounds or so, about 13,000 (27%) showed an effect of 50% or more. Some of the results follow.

The compounds below were run on Wolbachia pipientis (assay: Anti-Wolbachia Cell-Based Screen). Conditions: 5 µM.
Type: functional
Parameters: scale not given: in the data most compounds retested in dose-response had high values

| SMILES | Percent Effect |
| --- | --- |
| Cc1cccc2c(=O)n(C(C)Cc3cccnc3)cnc12 (stereo unspecified) | 5.15% |
| O=C(Nc1cccc(CN2CCOC2=O)c1)N1CCOCC1 | -4.373% |
| O=C1NCCN(C(=O)c2cn3ccsc3n2)C1Cc1ccccc1 (stereo unspecified) | -8.073% |
| O=C(O)C(F)(F)F.O=C([C@H]1CC[C@@H]2[C@@H](CCN2Cc2ccc(F)cc2)O1)N1CCCO1 | -3.999% |
| Cc1noc(C)c1C1CCCN1C(=O)CN1C(=O)OC(C)(C)C1=O (stereo unspecified) | 87.43% |
| O=C(NCc1csc(-c2cccs2)n1)C1NCCc2[nH]cnc21 (stereo unspecified) | -2.948% |
| CN(C)C(=O)N1CCn2cc(CNC(=O)CC3CC3)nc2C1 | -12.44% |
| Cc1cc(N(Cc2ccccn2)C2CC2)n2nc(C(F)(F)F)nc2n1 | 23.9% |
| CC(C)Oc1ccc(NCc2ccc([S+](C)[O-])cc2)c(F)c1 (stereo unspecified) | 7.808% |
| COc1ccc(C(C)NCc2c[nH]nc2C)cc1OC.Cl (stereo unspecified) | -6.737% |
| Cn1cnnc1C1CCCN(C(=O)c2ccc3c(c2)OCCCO3)C1 (stereo unspecified) | 0.4143% |
| Cc1cnn(CC2CCCN2C(=O)c2c(F)cccc2Cl)c1 (stereo unspecified) | 118.3% |
| COCC(=O)NC[C@H]1OC[C@@H](NC2CCC(F)(F)CC2)[C@@H]1O | -6.952% |
| CC(C)c1nc(CNC(=O)c2ccc(C(C)N3CCCCC3)o2)cs1 (stereo unspecified) | 4.315% |
| CN(Cc1nccn1C)C(=O)c1cccc(CCC(C)(C)O)c1 | -1.939% |
| Cc1nn(C)c(C)c1C(C(=O)O)N1CCc2ccccc2C1 (stereo unspecified) | 39.47% |
| Cc1nc(CN2C[C@@H]3CN(C(=O)c4cnccn4)C[C@@H]3C2=O)cs1 | 9.269% |
| O=C(c1cnccn1)N1CCCC(c2cccc(-n3ccnc3)n2)C1 (stereo unspecified) | 132.1% |
| Cc1cnccc1N1CCN(C(=O)C2CC3(CCNCC3)CN2)CC1 (stereo unspecified) | 31.13% |
| COc1ccccc1-c1cc(NC(=O)CCC2CCCO2)[nH]n1 (stereo unspecified) | 4.714% |
| Cc1csc(CNC(=O)Cc2ccc3c(c2)OCCO3)n1 | -1.573% |
| COc1ccc(C#N)cc1CSCCN1CCOCC1 | -1.196% |
| Cc1cn2c(=O)c(-c3ccnc(N[C@@H](C)CO)n3)cnc2s1 | 99.21% |
| O=S(=O)(NCC1(O)CCOCC1)c1c(F)cccc1F | -2.026% |
| COc1ccc(C[C@H]2CN(c3nnc(C)s3)CC[C@@H]2OC)cc1.O=C(O)C(F)(F)F | 83.05% |
| O=C(O)C(F)(F)F.O=S(=O)(c1ccccc1)N1CCC2(CCCN2Cc2cccc(Cl)c2)C1 (stereo unspecified) | -34.27% |

| SMILES | Percent Effect |
| --- | --- |
| CC(C)Oc1ncccc1CNC(=O)c1cc[nH]n1 | 6.018% |
| CS(=O)(=O)N1CCC(C(=O)N2CCOc3ccccc32)CC1 | 5.703% |
| COCCc1noc(CN2CCCC2Cn2nc(C)nc2C)n1 (stereo unspecified) | 103.9% |
| Cc1n[nH]c(C2CN(C(=O)CCc3ccsc3)CCO2)n1 (stereo unspecified) | -9.569% |
| O=C(NCCN1CCOCC1)NCc1ccccc1-n1cccn1 | 1.937% |
| COCCOC[C@]1(CNCc2cccc(OC)c2)C[C@@H](O)[C@@H](O)C1.Cl | 2.999% |
| CN1C(=O)C(C)(C)COc2cc(NS(=O)(=O)Cc3ccccc3)ccc21 | 11.42% |
| CN1CCOC(C)(C(=O)Nc2nccs2)C1 (stereo unspecified) | 89.7% |
| O=C(NC1CCCCC1)c1ccc(Oc2ccc3nncn3n2)cc1 | 113.3% |
| COCc1ccccc1C(=O)OCc1noc(C)n1 | 97.59% |
| O=C(CC1Cn2ncnc2NC1=O)Nc1cccc(C(F)(F)F)c1 (stereo unspecified) | 102.6% |
| N#CCCN(CC1CCOC1)Cn1ccc(-c2ccsc2)n1 (stereo unspecified) | -9.852% |
| CCN(Cc1ccccc1)C(=O)CN1CCCC(Cn2cncn2)C1 (stereo unspecified) | 3.711% |
| O=c1c2ccc(C(F)(F)F)cc2ncn1CCCN1CCCCC1CO (stereo unspecified) | 127.8% |
| N#CCCn1cnc2c(Br)cc(Br)cc2c1=O | 26.83% |
| COCC(=O)N1CC[C@@H]2O[C@H](COCc3csc(C)n3)CC[C@@H]21 | 4.421% |
| CC(C)(C)c1ncc2c(n1)CN(C(=O)c1ccc(C#N)nc1)C2 | -2.492% |
| CCc1sc(-c2nnc(CNC(C)Cn3cc(C)cn3)o2)cc1C (stereo unspecified) | -3.595% |
| Cc1cc(NCC2CC(=O)Nc3ccccc32)nc(C)n1 (stereo unspecified) | 2.28% |
| CCc1ncc(CN2C[C@@H]3C[C@@H](O)CN3C[C@@H]2Cc2ccccc2)cn1 | 90.44% |
| c1csc(-c2nc(CNC3CCc4ncnn4C3)cs2)c1 (stereo unspecified) | -10.85% |
| COc1ccc(CCC(=O)N2CCNCC2C(=O)N2CCCC2)cc1 (stereo unspecified) | 99.9% |
| CCc1ncc(C(=O)N2CCC(O)(CN3CCOCC3)C(C)(C)C2)cn1 (stereo unspecified) | 21.42% |
| Cc1cc(CN(C)Cc2ncc(-c3ccccc3)o2)no1 | 85.66% |
| CCC(=O)c1ccc(OCC(=O)NCC2CC(CC)=NO2)cc1 (stereo unspecified) | 0.5795% |
| Cc1ccc(N2CCC(CCN3CCCC3=O)CC2)nn1 | 86.49% |

| SMILES | Percent Effect |
| --- | --- |
| CN(CCNC(=O)NCc1ccncc1)C1CCCC1 | 0.2327% |
| Cc1ncsc1CCN(C)Cc1cc2n(n1)CCN(Cc1ccco1)C2 | 0.12% |
| CSCCCN1CC[C@@H](NC(=O)c2cnccn2)[C@H](O)C1 | -11.75% |
| CCOc1ccc(CC(CNC(=O)c2ccoc2C)C(N)=O)cc1 (stereo unspecified) | -14.81% |
| O=C(c1ccc(Cl)cc1)N1CCCn2nnc(Cn3cccn3)c2C1 | 10.27% |
| CC(C)N(Cc1ccc(C(F)(F)F)nc1)Cc1cnn(C)c1 | 15.8% |
| CS(=O)(=O)NCCNC(=O)NC1(c2ccc(F)cc2)CCCC1 | 1.188% |
| CN(C)C(=O)c1ccc(CNc2c(Cl)cccc2C#N)cc1 | -8.933% |
| CSCCN1CCC(NC(=O)OC(C)(C)C)CC1 | -0.645% |
| Cc1cccc(C(=O)N2CCn3cnc(COCC4CC4)c3C2)n1 | -8.525% |
| O=S1(=O)CCC(n2cc(CNc3ccccc3Br)cn2)C1 (stereo unspecified) | 3.444% |
| CC(C)N1CC(C(=O)N2CCN(CCn3cccc3)CC2)CC1=O (stereo unspecified) | 11.86% |
| Cc1cc(Nc2ccc3c(c2)CC(=O)N3)nc(C2CC2)n1 | -4.534% |
| CCc1ccc(CNc2cc(N3CCCC3CO)ncn2)s1 (stereo unspecified) | 110.8% |
| CCc1cc(NCCNC(C)=O)nc(N2CCCC2)n1 | 3.61% |
| CC(NC(=O)c1ccc(C(N)=O)cc1)c1cccc(N2CCOC2=O)c1 (stereo unspecified) | 7.135% |
| COc1ccc(-c2csc(N)c2C#N)cc1OC | -8.208% |
| CSCCc1ccc(NC(=O)NC(C)Cn2cncn2)cc1 (stereo unspecified) | -13.08% |
| O=C(NCc1cccs1)C1CCN(c2cc(-n3ccnc3)ncn2)CC1 | -1.807% |
| CCc1noc(C2CCCCN2C(=O)c2ccn(C3CCCC3)n2)n1 (stereo unspecified) | 52.74% |
| CCn1nc(C(C)C)cc1C(=O)NCc1nc2ccc(OC)cc2[nH]1 | 5.154% |
| COCCNC(=O)C(C)n1nc(-c2ccc(C)o2)cc(N)c1=O (stereo unspecified) | 104.7% |
| COCC(=O)N(C)Cc1nc(N(C)C)ncc1-c1ccncc1 | 115.9% |
| Cn1cccc(NC(=O)NCCOCc2ccccc2)c1=O | -14.44% |
| COCCN1C(=O)CC(c2cccnc2)C12CCN(C(=O)C1CC1)CC2.O=C(O)C(F)(F)F (stereo unspecified) | 106.6% |
| CNC(=O)Cc1noc(-c2cc3c(s2)CCC(C)C3)n1 (stereo unspecified) | -12.44% |

| SMILES | Percent Effect |
| --- | --- |
| CC(C)OC(=O)NCc1ccc(NCc2cnn(C(C)(C)C)c2)cc1 | 104.7% |
| C=Cc1cccc(CN2C[C@H]3CC[C@@H]2CN(Cc2c(C)noc2C)C3)c1 | -8.639% |
| Cc1[nH]nc(CCC(=O)NCC2CCN(C3CCCCC3)C2)c1C (stereo unspecified) | 82.83% |
| Cc1nc(NC(=O)NCc2nc3cccc(C)c3n2C)oc1C | 43.9% |
| CCc1c(C)nn(CCNC(=O)c2csc(C)n2)c1C | -30.9% |
| CS(=O)(=O)N1CCC2(CN(C(=O)c3cccnc3)C2)C1.O=C(O)C(F)(F)F | -8.829% |
| CC(C1CC1)N(C)Cc1nnc(-c2ccc(Br)s2)o1 (stereo unspecified) | -7.051% |
| CCN(CC1CCCO1)C(=O)Nc1cc(C(N)=O)ccc1OC (stereo unspecified) | 103.2% |
| O=C(c1cscn1)N1C[C@H]2CN(Cc3nccs3)C[C@H]2C1 | -12.17% |
| Cn1cnc2ccc(NC(=O)CCCn3cccn3)cc2c1=O | 106.9% |
| O=C(O)C(F)(F)F.O=C(O)C(F)(F)F.c1cncc(COCc2nnc3n2CCN(Cc2ccco2)C3)c1 | -13.62% |
| OC1CCN(c2ccccc2NCc2nc(-c3ccoc3)no2)CC1 | 5.706% |
| CN(C)[C@@H]1CO[C@H](CNC(=O)C2CCCC2)[C@H]1O | -8.236% |
| Cc1ccccc1CSc1nc(N)cc(N2CCC(CC(N)=O)CC2)n1 | 7.144% |
| CN(C)C(=O)C1CCC2(CCN(C(=O)Nc3ccccc3)CC2)O1 (stereo unspecified) | 111.7% |
| O=C(c1cnccn1)N1CCc2onc(CN3CCCC3)c2C1 | 10.5% |
| Cc1n[nH]c(C)c1CCC(=O)NCC1COc2ccccc2C1 (stereo unspecified) | -6.3% |
| Cn1cc(C#N)cc1C(=O)Nc1ccc(CN2CCOCC2)cn1 | -7.398% |
| COCCN1C(=O)CCC12CCCN(c1ncc(F)cn1)CC2 (stereo unspecified) | -9.893% |
| Cc1noc(C)c1-c1cc(CC2CCN(C(=O)c3cc[nH]n3)C2)ncn1 (stereo unspecified) | 98.42% |
| CCN1C(=O)CO[C@@H]2CN(C(=O)C3CCOCC3)C[C@H]21 | 7.95% |
| CCn1cc(CN2C[C@H]3CC[C@@H]2CN(C(=O)C2CCC2)C3)cn1 | 1.465% |
| Cc1noc(C)c1CN(C)C(=O)NC1CCN(c2ncccn2)CC1 | -8.201% |
